# Reference: PubChem BioAssay (NCI)
# Compounds without any hit were thinned out: in the full panel of roughly 83,000, 20% have a hit.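 Growth was measured after 48 h exposure to one concentration of compound in 96-well plates. Values under 10 count as active.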 Activity calls are given as the source filed them.
# Test system: NCI-H23 lung
# Assay: NCI-60 one-dose screen, 48 h (100 = growth as untreated, 0 = no growth, -100 = all killed)
# Conditions: 10 µM unless noted
row,SMILES,growth
1,COc1ccc(C(=O)c2c(N)c(C#N)cn2-c2ccc([N+](=O)[O-])cc2)cc1,103% (inactive)
2,Fc1ccc(F)c(CNc2nc(SCCN3CCOCC3)nc3c2cnn3CC(Cl)c2ccc(Br)cc2)c1 (configuration not stated),40.3% (inactive)
3,COc1ccc(N=Nc2c(N)nn3c(N)c(C#N)c(-c4ccc(F)cc4)nc23)cc1,39.7% (inactive)
4,COc1cc(CNC(=O)[C@]23CCC(C)(C)CC2C2=CCC4[C@@]5(C)CCC(OC(C)=O)C(C)(C)C5CC[C@@]4(C)[C@]2(C)CC3)ccc1OCc1cn(-c2ccc(Cl)cc2Cl)nn1 (some centres not stated),99% (inactive)
5,C/C(=N\Nc1ccc(C(=O)O)cc1)c1cnn(-c2cc(=O)[nH]c3ccc(C)cc23)c1C,106% (inactive)
6,N#Cc1cc(-c2ccnc(Nc3ccc(N4CCN(C5COC5)CC4)cc3)n2)ccc1N1CCCC1,82.9% (inactive)
7,O=C(N/N=C/c1ccc(Cl)cc1)c1ccc(OCc2nc3ccc(Cl)cc3[nH]2)cc1,4.91% (active)
8,COc1ccc(-c2nc3ccccc3n2CC(=O)N=Nc2c(O)[nH]c3ccc(Br)cc23)cc1,78.8% (inactive)
9,Clc1ccccc1Nc1nnc(-c2c[nH]c3ccccc23)o1,22.2% (inactive)
10,O=C(NC(=S)N1CCN(c2ncnc3c2cnn3-c2ccccc2)CC1)c1ccc(Br)cc1,64.4% (inactive)
11,COc1ccc(/C=C/c2nc3ccccc3n3c(-c4cccc([N+](=O)[O-])c4)nnc23)cc1,-78.1% (active)
12,CS(=O)(=O)Nc1cc(-c2ccc3ncnc(Nc4ccc(OCc5cccnc5)c(Cl)c4)c3c2)cnc1Cl,-26.9% (active)
